GPT2 inhibitor: blocks human glutamate pyruvate transaminase 2; 100,000 tested, 0.25% active; Recombinant GPT2, coupled pyruvate oxidase/HRP Amplex Red fluorescence; Potency, µM (highest dose often 57.7 µM), usual class: inhibitors; further: nearly all actives have a fitted effect of over 60% in size
Target sequence (Q8TD30 whole entry, looked up): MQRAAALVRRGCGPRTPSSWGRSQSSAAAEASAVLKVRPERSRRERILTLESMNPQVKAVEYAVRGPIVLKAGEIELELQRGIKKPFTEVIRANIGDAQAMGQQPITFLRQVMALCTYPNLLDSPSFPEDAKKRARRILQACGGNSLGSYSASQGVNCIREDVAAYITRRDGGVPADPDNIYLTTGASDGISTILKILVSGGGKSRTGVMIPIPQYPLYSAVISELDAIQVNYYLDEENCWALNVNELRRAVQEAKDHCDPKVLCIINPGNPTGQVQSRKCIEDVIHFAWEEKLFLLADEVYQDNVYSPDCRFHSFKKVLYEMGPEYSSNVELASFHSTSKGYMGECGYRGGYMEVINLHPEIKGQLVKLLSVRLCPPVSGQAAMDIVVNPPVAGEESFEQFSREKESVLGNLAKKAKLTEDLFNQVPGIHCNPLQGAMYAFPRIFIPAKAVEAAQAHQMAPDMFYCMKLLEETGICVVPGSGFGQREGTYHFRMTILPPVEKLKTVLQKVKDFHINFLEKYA
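Inhibition is scored from Amplex Red fluorescence generated when pyruvate oxidase and HRP act on pyruvate released by GPT2. Reactions contain 10ng/uL enzyme, 250uM a-KG and 2mM L-alanine and run 30 min at room temperature.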
SNCA viab count: reduces viability of HEK-293 SNCA reporter cells; Potency, µM (titrated, usually from 57.1 µM), usual class: cytotoxic; HEK-293-SNCA-luc viability, GF-AFC fluorescence, 24 h; 150,000 tested, 0.12% active; AID 1671193; further: nearly all actives have a fitted effect of over 30% in size
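HEK-293-SNCA-luc cells (1500/well) plated 24 h, then exposed 24 h to a dilution series; GF-AFC added 30 min at 37C, fluorescence 405/540 nm; normalised to medium-only and DMSO wells, Hill fit.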
IP6K1 inh: IP6K1 kinase inhibition. IP6K1 kinase, ADP-Glo luminescence, 2 h; stronger effect = lower value. activity change, % (series mostly up to about 58 µM). 140,000 tested, 0.81% active. Q92551; in the data active means activity change below about -25%
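ADP-Glo luminescence measures ADP made by human IP6K1 during a 2 h RT reaction with ATP/IP6 (mix at 1.3 mM/130 uM); top library doses 57.5 and 19.1 uM final.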
SNCA expr inhib: inhibitors of alpha-synuclein (SNCA) gene expression; HEK-293 SNCA-luciferase knock-in, luminescence, 24 h; AID 1671194; Potency, µM (doses to about 57.2 µM), usual class: inhibitors; 140,000 tested, 0.17% active; further: nearly all actives have a fitted effect of over 45% in size
IP6K1 inh cnf: human IP6K1 inhibition, confirmatory. shares compounds with IP6K1 inh. AID 1645852. Potency, µM (doses to about 49 µM), most hits filed as inhibitors. recombinant IP6K1 kinase, ADP-Glo luminescence, 2 h. 1,200 tested, 13% active; further: nearly all actives have a fitted effect of over 65% in size
Large screens that a line does not name were inactive (follow-up assays come after a bar, where shown); ! = not confirmed by another sample. Most compounds without a hit are left out; they make up all but 1.1% or so of the library. Unless noted, the call rests on the fitted dose curve; in most records, active means well fitted curve in the direction sought with a large enough effect; inconclusive means small, poorly fitted or top-dose-only effect, or another doubt; inactive means no such curve, though single readings can be large; an effect the other way counts as inactive or inconclusive.

CCOc1ccc(CN(CCc2ccc3c(c2)OCO3)Cc2cccc(OC)c2)cc1	IP6K1 inh -31.2 (no result: GPT2 inhibitor) | IP6K1 inh cnf inactive
O=C(Cc1ccc(F)cc1)N1CCN(Cc2ccccc2-c2cccnc2)CC1	none
CC(C)[C@H]1C(=O)N[C@H](CO)Cc2c[nH]c3cccc(c23)N1C	GPT2 inhibitor 15.3µM (no result: IP6K1 inh)
CCCN1CCNc2cc(Nc3ccccc3)ncc2C1	SNCA viab count inconclusive
Ic1ccccc1CNC1C2CCN(CC2)C1C(c1ccccc1)c1ccccc1 (centres undefined)	SNCA viab count 22.4µM, SNCA expr inhib inconclusive (no result: IP6K1 inh)
CCOc1ccc(CN(CCc2ccc3c(c2)OCO3)Cc2cccc(Br)c2)cc1	IP6K1 inh -57.1 (no result: GPT2 inhibitor)
COP(=S)(OC)SCN1C(=O)c2ccccc2C1=O	IP6K1 inh -36.5 | IP6K1 inh cnf 18.4µM
CN(C)[C@@H]1C(=O)C(C(N)=O)=C(O)[C@@]2(O)C(=O)C3=C(O)c4c(O)ccc(Cl)c4[C@@](C)(O)C3C[C@@H]12 (some centres undefined)	none (no result: SNCA expr inhib)
Cc1ncsc1CCC(=O)N1C[C@@H](c2ccccc2)[C@@H]2[C@H]1C1CCN2CC1	SNCA expr inhib inconclusive
CC(=O)c1ccc(NC(=O)NC[C@H]2C[C@@H]3CCN2C[C@@H]3CN(C)Cc2ccccc2)cc1	none
C[C@]12CC[C@H](O)C[C@H]1CC[C@@H]1[C@@H]2[C@H](O)C[C@]2(C)[C@@H](c3ccc(=O)oc3)CC[C@]12O	SNCA viab count inconclusive (no result: SNCA expr inhib)
C=C(C)C(=O)O[C@H]1[C@@H]2[C@H](C)C(=O)O[C@@H]2C[C@@H](C)[C@@H]2C=CC(=O)[C@]21C	SNCA viab count 4.65µM (no result: SNCA expr inhib)
Cc1ccc([C@H]2C[C@@H](O)[C@@H](O)[C@@H]2NCC(C)C)cc1	none
CN1CCN(C(=O)Cc2c[nH]c3ncc(-c4ccccc4Oc4ccccc4)cc23)CC1	IP6K1 inh -27.7 | IP6K1 inh cnf inactive
C=C[C@H]1CN2CC[C@H]1C[C@@H]2CNS(=O)(=O)c1ccc(NC(C)=O)cc1	GPT2 inhibitor inconclusive
O=C(CCn1cccn1)N1C[C@H](c2cccc(F)c2F)[C@@H]2[C@H]1C1CCN2CC1	IP6K1 inh -32.7 | IP6K1 inh cnf inactive
COC(=O)C1(C)CCC(O)C2(C)c3cc(O)c(C(C)C)cc3C(O)C(OC(C)=O)C12 (centres undefined)	none (no result: SNCA expr inhib)
CCOC(=O)[C@H]1CN(C(=O)CCc2ccccc2)[C@]2(C)C(=O)N(CCOC(C)=O)c3ccccc3[C@H]12	none (no result: GPT2 inhibitor, SNCA viab count, SNCA expr inhib)
CC(=O)OC[C@]12C[C@H](OC(=O)CC(C)C)C(C)=C[C@H]1O[C@@H]1[C@H](O)C[C@@]2(C)[C@]12CO2	SNCA viab count inconclusive (no result: SNCA expr inhib)
C[C@@]12OC(=O)[C@]1([C@@H](O)[C@@H]1C=CCCC1)NC(=O)[C@H]2CCCl	SNCA viab count inconclusive, SNCA expr inhib 0.136µM (no result: IP6K1 inh)
O=C(N1CCOCC1)N1CCN(c2ccc(Cl)cc2)CC1	GPT2 inhibitor inconclusive (no result: SNCA expr inhib)
NC1=NC(=O)N2CC12 (centres undefined)	SNCA expr inhib 9.61µM (no result: IP6K1 inh)
NCC(O)c1cc(O)c(O)cc1F (centres undefined)	GPT2 inhibitor 10µM (no result: IP6K1 inh)
N#Cc1cn([C@@H]2O[C@H](CO)[C@H](O)[C@@H]2O)c2ncnc(N)c12	GPT2 inhibitor inconclusive, IP6K1 inh -27.2 (no result: SNCA expr inhib) | IP6K1 inh cnf 10.3µM
O=C(Nc1ccc(Br)cc1)c1cc(Br)cc(Br)c1O	IP6K1 inh -39.7 | IP6K1 inh cnf 23.1µM
CC(C)OC(=O)c1ccnc2cc(C(OCCN3CCCCC3)c3ccccc3Cl)sc12 (centres undefined)	SNCA viab count 29.9µM (no result: SNCA expr inhib)
CC(C)=CCC[C@]1(C)C=Cc2c(O)c3c(c(CC=C(C)C)c2O1)O[C@]12C(=C[C@@H]4CC1C(C)(C)O[C@@]2(C/C=C(/C)C(=O)O)C4=O)C3=O	SNCA viab count 1.89µM, IP6K1 inh -25.0 (no result: SNCA expr inhib)
COc1cc2c(cc1OCc1ccccc1)N(C(=O)c1cccc3[nH]ccc13)CC21CCN(C)CC1	none
CN(C)[C@@H]1C(=O)C(C(N)=O)=C(O)[C@@]2(O)C(=O)C3=C(O)c4c(O)cccc4[C@@](C)(O)[C@H]3C[C@@H]12	IP6K1 inh -74.6 | IP6K1 inh cnf inactive
COc1cc2c(cc1OCc1ccccc1)NC(=O)C21CCN(c2cnccn2)CC1	IP6K1 inh -28.9 | IP6K1 inh cnf inconclusive
O=C(COc1ccc(F)cc1)N1CCN2CCS(=O)(=O)N(C3CC3)C(=O)C2C1 (centres undefined)	none
C[C@]12CCC(=O)C(O)=C1CC[C@@H]1[C@H]3CCC(=O)[C@@]3(C)CC[C@@H]12	none (no result: IP6K1 inh)
O=C(Nc1ccc(Br)cc1C(=O)c1ccccc1)c1ccccc1	none (no result: GPT2 inhibitor)
CCOc1ccc(CN(CCc2ccc3c(c2)OCO3)Cc2ccc(C)cc2)cc1	none (no result: GPT2 inhibitor)
COc1ccc2c3c1O[C@H]1[C@@H](O)C=C[C@H]4[C@@H](C2)N(C)CC[C@@]341	none
COc1ccc(S(=O)(=O)N2C[C@@H]3C[C@H](C2)c2c(-c4ccccc4F)ccc(=O)n2C3)cc1	GPT2 inhibitor inconclusive
O=C1CO[C@H]2CN(Cc3ccco3)C[C@H]2N1Cc1ccccn1	none
COc1cc2c(cc1OC1CCCC1)NC(=O)C21CCN(c2cnccn2)CC1	IP6K1 inh -30.2, SNCA expr inhib inconclusive | IP6K1 inh cnf inactive
CN(C)C(=O)[C@H]1CN2CCC1C[C@@H]2Cn1cc(-c2cccc(N)c2)nn1 (some centres undefined)	none
Cc1cc(SCc2sc(-c3ccc(C(F)(F)F)c(F)c3)nc2C)ccc1OCC(=O)O	GPT2 inhibitor inconclusive, IP6K1 inh -29.9 | IP6K1 inh cnf inconclusive
CN1CCN(C(=O)Cc2c[nH]c3ncc(-c4cccc(OC(F)(F)F)c4)cc23)CC1	GPT2 inhibitor inconclusive, IP6K1 inh -53.1 | IP6K1 inh cnf inconclusive
N#CC1(c2ccccc2)CCN(C(=O)C2CCN(C(=O)C3CC3)CC2)CC1	none
CCN1CCN(C(=O)Cc2ccc(Nc3ncc(F)c(Nc4ccc(C(=O)Nc5ccccc5Cl)cc4)n3)cc2)CC1	SNCA viab count 23.8µM!, IP6K1 inh -32.9 | IP6K1 inh cnf inconclusive
COC1CC(O[C@H]2CC[C@]3(C=O)C4CC[C@]5(C)[C@@H](C6=CC(=O)OC6)CC[C@]5(O)[C@@H]4CC[C@@H]3C2)OC(C)C1O[C@@H]1O[C@H](CO)[C@@H](O[C@@H]2O[C@H](CO)[C@@H](O)[C@H](O)[C@H]2O)[C@H](O)[C@H]1O (some centres undefined)	SNCA viab count 5.66µM (no result: SNCA expr inhib)
CNC1CCc2ccccc21 (centres undefined)	none
CCOc1ccc(CC(=O)N2CCC3(CC2)c2nccn2-c2ccccc2CN3C)cc1	none
COc1cc2c(cc1OCC1CC1)NC(=O)C21CCN(C(=O)c2cccc(C#N)c2)CC1	IP6K1 inh -26.8 | IP6K1 inh cnf inactive
CN1CC[C@]23c4c5ccc(O)c4O[C@H]2[C@@H](O)C=C[C@H]3[C@H]1C5	GPT2 inhibitor 28.2µM
COc1cc2c(cc1OCc1ccccc1)N(C(=O)c1c[nH]c3ccccc13)CC21CCN(C)CC1	GPT2 inhibitor inconclusive, SNCA viab count 25.1µM, SNCA expr inhib inconclusive
CCOC(=O)[C@H]1CN(C(=O)c2ccc3c(c2)OCO3)[C@]2(C)C(=O)N(CCOC)c3ccccc3[C@H]12	none
